Bioassay records from PubChem BioAssay.
Cycloheximide cs = counter-screen for Shiga toxin inhibitors: cycloheximide protein synthesis inhibition. cell reporter, cycloheximide protein synthesis inhibition counterscreen. 300,000 tested, 12% active. max response, %; in the data active = max response mostly above about 13%, no sharp cut-off; inactive = mostly below about 14%; note: read at 38.3 µM for the half of the compounds with a filed dose; 0% is about no effect
Tb PYK inh = blocks Trypanosoma brucei pyruvate kinase | Potency, µM (top dose mostly 76.8 µM), without a hit: at the highest dose activity, negative = inhibition, usual class: inhibitors | 410,000 tested, 0.12% active | TbPYK enzyme, Kinase-Glo Plus ATP luminescence, 45 min | Q57TT1; note: potency is the fitted concentration of half-maximal effect; % is set by controls: 0 for no effect and ±100 for the full control effect; nearly all actives have a fitted effect of over 50% in size
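Enzyme and substrate buffer are dispensed first and compound is pin-transferred. ADP at 130 uM final then starts the reaction, which runs 45 min at room temperature. Detection reagent is added for 10 min before luminescence is imaged.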
Sm TGR inh = S. mansoni TGR enzyme inhibition. purified TGR, DTNB reduction, TNB absorbance 405 nm. 360,000 tested, 3% active. Q962Y6. Potency, µM (top dose mostly 114 µM), for inactives: top-dose activity change, negative = inhibition, hits mostly inhibitors; note: potency is the fitted concentration of half-maximal effect; % is set by controls: 0 for no effect and ±100 for the full control effect; nearly all actives have a fitted effect of over 60% in size
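First, TGR (20 nM dispensed) and NADPH were mixed with compound. Second, a 15 min room-temperature incubation followed. Third, further NADPH and then DTNB were added to start the reaction. Finally, TNB absorbance was monitored kinetically.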
LmPK inhibitor = blocks Leishmania mexicana pyruvate kinase activity | Q27686 | purified LmPK, Kinase-Glo ATP luminescence, 1 h | Potency, µM (series often up to 57.5 µM), inactives show at the highest dose activity change, negative = inhibition, actives largely listed as inhibitors | 290,000 tested, 0.37% active | AID 1721; note: potency is the fitted concentration of half-maximal effect; % is set by controls: 0 for no effect and ±100 for the full control effect
Target sequence (Q27686 whole entry, looked up): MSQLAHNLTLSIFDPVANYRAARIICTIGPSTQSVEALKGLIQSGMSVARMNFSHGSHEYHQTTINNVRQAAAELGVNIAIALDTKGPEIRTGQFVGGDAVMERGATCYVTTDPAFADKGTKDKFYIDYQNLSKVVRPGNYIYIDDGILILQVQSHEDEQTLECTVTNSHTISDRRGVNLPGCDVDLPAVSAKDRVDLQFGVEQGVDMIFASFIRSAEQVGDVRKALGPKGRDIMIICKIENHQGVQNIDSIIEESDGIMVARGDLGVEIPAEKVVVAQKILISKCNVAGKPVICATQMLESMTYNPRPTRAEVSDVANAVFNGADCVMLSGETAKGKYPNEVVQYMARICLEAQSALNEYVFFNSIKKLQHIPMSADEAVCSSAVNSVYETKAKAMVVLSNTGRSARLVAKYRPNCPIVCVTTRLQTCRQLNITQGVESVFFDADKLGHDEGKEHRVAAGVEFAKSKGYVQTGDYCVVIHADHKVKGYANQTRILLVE
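Kinase-Glo luminescence read after 1 h RT reaction of 0.1 nM LmPK with 0.5 mM PEP and 0.1 mM ADP. Activity scaled between uninhibited and enzyme-free controls.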
FBPA Giardia inh = Giardia lamblia aldolase inhibition | 290,000 tested, 0.71% active | purified Giardia FBPA | AID 2451 | A8B2U2 | Potency, µM (top dose mostly 59.6 µM), for the others: top-dose activity, negative = inhibition, actives largely listed as inhibitors; note: potency is the fitted concentration of half-maximal effect; % is set by controls: 0 for no effect and ±100 for the full control effect; nearly all actives have a fitted effect of over 55% in size
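40 nM FBPA preincubated 10 min at RT with compound (up to 57.5 uM final), then substrate plus GAPDH/TPI/NAD/arsenate coupling and diaphorase/resazurin added. Fluorescence read after 20 min at RT, 525/598 nm.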
Shiga toxin inh = inhibitors of Shiga toxin in Vero cells. Vero cells, Shiga toxin protein synthesis inhibition reporter. inhibition, % at 38.7 µM. 290,000 tested, 9.2% active. AID 2315; in the data active = inhibition mostly above about 28%, no sharp cut-off; inactive = mostly below about 43%; note: 0% is about no effect
Active calls of the source: *; u = inconclusive; x = no result given; [ ] = dose if it differs, or a comment. Shown is part of a subset that was picked to be rich in hits. Unless noted, calls come from the whole dose curve; as a rule, active = well fitted curve in the direction sought with a large enough effect; inconclusive = small, poorly fitted or top-dose-only effect, or another doubt; inactive = no such curve, though single readings can be large; an effect the other way counts as inactive or inconclusive.

SMILES	Cycloheximide cs	Tb PYK inh	Sm TGR inh	LmPK inhibitor	FBPA Giardia inh	Shiga toxin inh
Nc1ccc(-c2nc3c(ccc4ccccc43)[nH]2)cc1	25*	-3%	2%	0%	-20%	43*
O=C(Nc1ccccc1F)Nc1cccc2ccc(O)cc12	46*	0%	32µM*	-16%	u	102*
Cn1cc(SCC(=O)N2CCOCC2)c2ccccc21	22*	-25%	0%	0%	-4%	93*
COc1ccccc1-c1nnc(NC(=O)CCS(=O)(=O)c2ccc(F)cc2)o1	x	-2%	x	x	x	x
COc1ccc(OC(C)C(=O)NCc2nc(-c3cccc(C)c3)no2)cc1 (stereo not drawn)	x	-8%	0%	x	x	x
Cc1cccc(-n2c(Cc3ccccc3)nnc2SCc2nc(-c3cccs3)no2)c1	x	-16%	12%	x	x	x
Cc1ccc(NC(=O)CSCc2ccc(F)cc2)cc1	51*	0%	-4%	0%	-2%	76*
O=c1[nH]c2cc3c(cc2cc1CN(CC1CCCO1)S(=O)(=O)c1ccc(Cl)cc1)OCCO3 (stereo not drawn)	67*	0%	-7%	2%	-21%	183*
Cc1cc(C)cc(NC(=O)NCC(O)COc2ccc([N+](=O)[O-])cc2)c1 (stereo not drawn)	5	-7%	20%	3%	-1%	-3
CC(C)(C)c1ccc(OCC(=O)O/N=C(\N)c2ccncc2)cc1	x	-2%	x	x	x	x
CNC(=S)N(Cc1ccco1)Cc1cc2cc(OC)ccc2[nH]c1=O	-4	1%	7%	3%	2%	-3
O=C(Nc1cccnc1)c1ccc(-c2ccc(Cl)cc2)o1	66*	2%	32µM*	1%	-1%	73*
CCc1ccc(-n2nc(C)c3c(C)cc(=O)n(Cc4nc(-c5ccccc5)oc4C)c32)cc1	x	1%	2%	x	x	x
COCCN=C1OC(=O)N2C(=O)C3=C4C(C[C@H]5C(=O)N(c6ccccc6)C(=O)[C@H]5[C@H]4[C@@]12Cc1ccccc1)[C@H]1C(=O)N(c2ccccc2)C(=O)[C@H]1[C@H]3C (stereo partly drawn)	x	x	x	x	-1%	x
COc1ccc2c(c1)Cc1sc(NC(=O)c3ccco3)nc1-2	74*	-18%	-4%	1%	x	62*
COc1cccc(-c2nc(-c3ccccn3)no2)c1OC	37*	-28%	5%	-6%	-2%	134*
CCOc1cc(/C=C2\SC(=O)N=C2N)ccc1O	-2	-11%	-1%	-5%	4%	-10
CCC(Oc1ccccc1F)C(=O)N1CCC(c2nc3ccccc3s2)CC1 (stereo not drawn)	x	-5%	-1%	x	x	x
CCn1c(/C=C/c2c[nH]c3ccccc23)nc2ccccc2c1=O	41*	2%	13%	-2%	-7%	50*
Oc1c(CNc2ccccc2)cc(COCc2ccccc2)c2cccnc12	x	-3%	2.8µM*	x	x	x
CCCC(C)NC(=O)c1nc(-c2ccccc2)n(-c2ccccc2)n1 (stereo not drawn)	-7	-1%	0%	-2%	-9%	-22
CC(NC(=O)c1cc(COc2c(F)cccc2F)on1)c1cnn(-c2ccccc2)c1 (stereo not drawn)	25*	-3%	0%	-2%	-6%	76*
COc1ccc(N2CCN(C(=O)CCc3c(C)nn(-c4ccc(N5CCCC5)nn4)c3C)CC2)cc1	x	-1%	-5%	x	x	x
CCN(CC)C(=O)CSc1nnc(-c2c[nH]c3ccccc23)o1	40*	3%	3%	2%	-1%	x
CCCCN([C@H](CO)C(C)C)S(=O)(=O)c1ccccc1Br	x	-2%	x	x	x	x
SMILES	Cycloheximide cs	Tb PYK inh	Sm TGR inh	LmPK inhibitor	FBPA Giardia inh	Shiga toxin inh
O=C(Nc1ncc(Cc2ccccc2)s1)c1cccs1	59*	-11%	-4%	-5%	4%	131*
O=C(O)Cc1sc(-c2cccnc2)nc1-c1ccc(Br)cc1	-2	2%	22µM*	-5%	6%	7
COc1ccc(C(=O)NC(=O)Nc2ncccc2C)cc1	40*	0%	-13%	4%	2%	88*
COc1cccc(CNC(=O)Nc2cccs2)c1	33*	-8%	-9%	3%	18%	64*
CC/C(=N\NC(=O)Nc1ccccc1)c1ccccc1	19*	1%	-3%	1%	3%	37
Cc1nc(C)c(C(=O)Nc2cccc(C)c2C)s1	11	5%	u	4%	-2%	19
Cc1cc2c(s1)c(C=O)c(C(=O)NCc1ccccc1F)n2C	x	x	-5%	x	x	x
CC1Cc2ccccc2N1C(=O)CSc1ncc(-c2ccc(F)cc2)n1C (stereo not drawn)	61*	-9%	1%	-1%	4%	75*
O=C(NC1=NCCS1)c1ccc(C(F)(F)F)cc1	34*	4%	-12%	-4%	0%	96*
O=C(c1ccc(S(=O)(=O)Cc2ccccc2F)c([N+](=O)[O-])c1)N1CCCC1	6	2%	10µM*	14%	-9%	13
O=C(CSc1nnc(-c2ccco2)o1)c1ccccc1Cl	17*	1%	u	-3%	-14%	31
COc1cccc(C=NNC(=O)c2ccncc2)c1O	x	-2%	x	x	x	x
Cc1cc2ccccn2c1C(=O)Nc1ccccc1	23*	-5%	9%	-2%	-11%	68
O=C1NC(=O)C(=Cc2ccc(-c3ccccc3[N+](=O)[O-])o2)C(=O)N1	0	16µM*	-3%	-18%	-23%	4
Cc1ccccc1NC(=S)NC(=O)COc1ccccc1C	27*	5%	0%	-8%	x	-14
CC(=O)NN1C(=O)/C(=C\c2ccc(Br)o2)SC1=S	-4	-2%	25µM*	14%	u	-8
COCC(C)N1CCC(Oc2ccc(C(=O)N3CCCC3)cc2)CC1 (stereo not drawn)	1	2%	-12%	-6%	-6%	10
Cc1ccc(C(=O)CSc2ncc3c(n2)-c2ccccc2N(Cc2ccc(Cl)cc2)S3(=O)=O)cc1	x	5%	2%	x	x	x
CCCCCC(=O)Nc1nc2ccccc2[nH]1	32*	-9%	0%	-1%	8%	62*
Cc1ccc(NC(=O)COC(=O)C2=COCCO2)cc1	20*	-11%	1%	-5%	1%	48
COc1cn(CC(=O)Nc2ccc(C)cc2C)c(CN2CCCCC2)cc1=O	x	-1%	-2%	x	x	x
CCOC(=O)c1ccc(NC(=O)CCC2COc3ccccc3O2)cc1 (stereo not drawn)	-1	-7%	-1%	0%	-11%	-12
CCNC(=S)/N=C(\N)Nc1nc(C)c2cc(C)ccc2n1	43*	-3%	61%	2%	-20%	88*
